In PubChem BioAssay (NCI):
Compounds without any hit were thinned out: in the full panel of roughly 83,000, 20% have a hit.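 In brief: 96-well plates, 48 h treatment, single concentration, percent growth endpoint.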 Active and inactive are the calls of the source. Rule for the calls: active = growth percent below 10; inactive = the rest.

How the values were obtained:
Experiment in all cases: NCI-60 one-dose screen, 48 h (100 = growth as untreated, 0 = no growth, -100 = all killed)
Conditions in all cases: 10 µM unless noted
T-47D breast = tested on: T-47D breast
BT-549 breast = tested on: BT-549 breast
MDA-MB-435 melanoma = tested on: MDA-MB-435 melanoma
SW-620 colon = tested on: SW-620 colon
MCF7 breast = tested on: MCF7 breast
HCT-116 colon = tested on: HCT-116 colon
HCC-2998 colon = tested on: HCC-2998 colon
KM12 colon = tested on: KM12 colon

Measured: growth

Oc1[nH]c2ccc(Cl)cc2c1N=Nc1nc(N=Nc2c(O)[nH]c3ccc(Cl)cc23)nc(N2CCCCC2)n1
inactive: T-47D breast 81.5% | BT-549 breast 122% | MDA-MB-435 melanoma 75.8% | SW-620 colon 15.5% | MCF7 breast 51.7% | HCT-116 colon 23.9% | HCC-2998 colon 38.7% | KM12 colon 47.6%

CC[C@H](CC[C@@H](C)[C@H]1CC[C@H]2[C@@H]3CC(=O)C4=CC(=O)/C(=C/c5ccc([N+](=O)[O-])cc5)C[C@]4(C)[C@H]3CC[C@]12C)C(C)C
inactive: T-47D breast 89.1% | BT-549 breast 109% | MDA-MB-435 melanoma 94.4% | SW-620 colon 110% | MCF7 breast 84.8% | HCT-116 colon 86.5% | HCC-2998 colon 105% | KM12 colon 100%

Cn1cc(-c2nn3cc(-c4ccncc4)nc3s2)c2cc(Br)ccc21
inactive: T-47D breast 37.5% | BT-549 breast 49.5% | MDA-MB-435 melanoma 32.4% | SW-620 colon 42.3% | MCF7 breast 26.2% | HCT-116 colon 25% | HCC-2998 colon 58.9% | KM12 colon 65.8%

Clc1cccc(/C=N/Nc2nc(N/N=C/c3cccc(Cl)c3)nc(N3CCCCC3)n2)c1
inactive: T-47D breast 76% | BT-549 breast 94.9% | MDA-MB-435 melanoma 90.4% | SW-620 colon 103% | MCF7 breast 83.1% | HCT-116 colon 97.2% | HCC-2998 colon 108% | KM12 colon 91.1%

Cc1[nH]c(C(=O)Nc2ccccc2OCc2cccc(C(=O)NC3CCCNC3)c2)c(Cl)c1Cl (stereo not given)
active: T-47D breast -9.08% | MDA-MB-435 melanoma -80.2% | SW-620 colon -68.8% | MCF7 breast -77.8% | HCT-116 colon -67% | HCC-2998 colon -90% | KM12 colon -78.4%
inactive: BT-549 breast 98.8%

CCOC(=O)c1cnc2c(-c3ccc(Cl)c(Cl)c3)cnn2c1
inactive: T-47D breast 86.2% | BT-549 breast 26.5% | SW-620 colon 42.3% | MCF7 breast 82.8% | HCT-116 colon 62.7% | HCC-2998 colon 85% | KM12 colon 57.5%
active: MDA-MB-435 melanoma -20.3%

Cc1ccc2c(n1)C(=O)C(Cl)=C(Nc1ccc(C#N)cc1)C2=O
inactive: BT-549 breast 120% | MDA-MB-435 melanoma 99.5% | MCF7 breast 18.7% | HCT-116 colon 67.9% | HCC-2998 colon 108% | KM12 colon 102%
active: T-47D breast 7.98% | SW-620 colon -23.1%

C=CCSC1=NC2C(N(CC)C(=O)N2CC)N1/N=C/C=C/c1ccccc1OC (stereo not given)
active: MDA-MB-435 melanoma 2.79%
inactive: T-47D breast 68.9% | BT-549 breast 79.8% | SW-620 colon 69.7% | MCF7 breast 42.5% | HCT-116 colon 73.7% | HCC-2998 colon 97.8% | KM12 colon 57.8%

CCCCCN1C(=O)/C(=c2\sc3n(c2=O)C2C(NN=3)N(CC)C(=O)N2CC)c2cccc(C)c21 (stereo not given)
active: MDA-MB-435 melanoma -13.6%
inactive: T-47D breast 44% | BT-549 breast 68% | SW-620 colon 43.5% | MCF7 breast 18.2% | HCT-116 colon 32.3% | HCC-2998 colon 86% | KM12 colon 26.6%

C#Cc1nc(/C=C/C(=O)NO)cs1
inactive: T-47D breast 67.9% | BT-549 breast 101% | MDA-MB-435 melanoma 61.1% | SW-620 colon 45.8% | MCF7 breast 62.6% | HCT-116 colon 23.8% | HCC-2998 colon 111% | KM12 colon 56.3%

CC[C@]12C=CCN3CC[C@]4(C(=C(C(=O)OC)C1)Nc1cc5c(cc14)[C@@H]1[C@H](O5)[C@@H](O)[C@@]4(CC)CC(C(=O)OC)=C5Nc6cc(O)ccc6[C@@]56CCN1C46)C32 (stereo not given in full)
inactive: BT-549 breast 18.8%
active: T-47D breast 6.91% | MDA-MB-435 melanoma -38.2% | SW-620 colon 2.78% | MCF7 breast 3.26% | HCT-116 colon -70.5% | HCC-2998 colon -64.8% | KM12 colon -30.2%

N#C/C(=N\Nc1ccc(F)cc1)C(=O)Nc1cc(-c2ccccc2)nn1-c1ccccc1
inactive: SW-620 colon 17.5% | HCC-2998 colon 19.5%
active: T-47D breast -5.1% | BT-549 breast 7.63% | MDA-MB-435 melanoma 6.98% | MCF7 breast 0.117% | HCT-116 colon 7.78% | KM12 colon 9.32%

Cc1ccc2c(n1)C(=O)C(Cl)=C(Nc1ccc(C(=O)OC(C)(C)C)cc1)C2=O
inactive: BT-549 breast 84% [9.25 µM] | MDA-MB-435 melanoma 87.6% [9.25 µM] | MCF7 breast 11.3% [9.25 µM] | HCC-2998 colon 103% [9.25 µM] | KM12 colon 105% [9.25 µM]
active: T-47D breast -8.23% [9.25 µM] | SW-620 colon -42% [9.25 µM] | HCT-116 colon -70.5% [9.25 µM]

Cc1cc(NS(=O)(=O)c2ccc(NC(=O)CSc3nc4ccccc4c(=O)n3-c3ccccc3)cc2)no1
inactive: T-47D breast 90% | BT-549 breast 97.1% | MDA-MB-435 melanoma 98% | SW-620 colon 98.9% | MCF7 breast 91.4% | HCT-116 colon 94.6% | HCC-2998 colon 96.9% | KM12 colon 94.5%

CC(=O)OC[C@]12CC[C@@H](C(=O)/C=C/c3cccnc3)[C@@H]1[C@H]1CC[C@@H]3[C@@]4(C)CC[C@H](OC(C)=O)C(C)(C)[C@@H]4CC[C@@]3(C)[C@]1(C)CC2
inactive: KM12 colon 18.5%
active: T-47D breast -16.7% | BT-549 breast -12.6% | MDA-MB-435 melanoma -1.17% | SW-620 colon 7.96% | MCF7 breast -26.8% | HCT-116 colon -61.2% | HCC-2998 colon -63.2%

CCC1=Cc2c(OC)cccc2OC12C=Cc1c(OC)cccc1O2 (stereo not given)
active: MDA-MB-435 melanoma -18.8% | HCT-116 colon 8.84% | HCC-2998 colon 2.34%
inactive: T-47D breast 46.8% | BT-549 breast 46.6% | SW-620 colon 30% | MCF7 breast 10.8% | KM12 colon 12.4%

CCOC(=O)c1cccnc1Nc1ccc(NC(=O)Nc2ccc(Cl)c(C(F)(F)F)c2)cc1
inactive: BT-549 breast 60.9% | MDA-MB-435 melanoma 53.1% | SW-620 colon 37.1% | MCF7 breast 17.8% | HCT-116 colon 16.4% | HCC-2998 colon 50.4% | KM12 colon 17.5%
active: T-47D breast -1.09%

O=C(N/N=C/c1cc2ccccc2nc1Cl)c1cc(-c2nc3ccccc3[nH]2)nc2ccccc12
inactive: T-47D breast 67.5% | BT-549 breast 85.9% | MDA-MB-435 melanoma 101% | SW-620 colon 101% | MCF7 breast 89.7% | HCT-116 colon 98.8% | HCC-2998 colon 104% | KM12 colon 97.2%

COc1ccc(N2CCN(C3=C(Cl)C(=O)c4ncccc4C3=O)CC2)cc1
active: T-47D breast -53.3% | MDA-MB-435 melanoma -59.9% | SW-620 colon -4.75% | MCF7 breast -27.6% | HCT-116 colon -59.7%
inactive: BT-549 breast 111% | HCC-2998 colon 107% | KM12 colon 95.7%

CCOC(=O)c1ccc(NC2=CC(=O)C(C)=C(C)C2=O)cc1
inactive: T-47D breast 43.2% | BT-549 breast 91.1% | MDA-MB-435 melanoma 44.2% | SW-620 colon 101% | MCF7 breast 62.7% | HCT-116 colon 56.5% | HCC-2998 colon 101% | KM12 colon 46.1%

CCc1cccc2c3c(sc12)C(c1ccc(F)cc1)C(C#N)=C(/N=C/c1ccc(Cl)cc1)O3 (stereo not given)
active: BT-549 breast 2.79% | MDA-MB-435 melanoma -5.71%
inactive: T-47D breast 30.7% | SW-620 colon 37.6% | MCF7 breast 14% | HCT-116 colon 11.4% | HCC-2998 colon 10.3% | KM12 colon 16.1%

Cc1csc(/N=C(N)/N=C(\N)c2cccs2)n1
inactive: T-47D breast 95.9% | BT-549 breast 134% | MDA-MB-435 melanoma 106% | SW-620 colon 106% | MCF7 breast 81.2% | HCT-116 colon 107% | HCC-2998 colon 116% | KM12 colon 97.8%

CC(Nc1ncnc2ccc(-c3cnc(N)nc3)cc12)c1ccccc1 (stereo not given)
inactive: T-47D breast 12.2% | BT-549 breast 19.9% | MDA-MB-435 melanoma 50.4% | SW-620 colon 67.4% | MCF7 breast 18.5% | HCT-116 colon 33% | HCC-2998 colon 43% | KM12 colon 54.7%

CCC(=C(c1ccc(OCCN2CCCCCC2)cc1)c1ccc(OCCN2CCCCCC2)cc1)c1ccc(Cl)cc1
inactive: T-47D breast 27.1% | BT-549 breast 86.2%
active: MDA-MB-435 melanoma -85.8% | SW-620 colon -49.2% | MCF7 breast -63.7% | HCT-116 colon -88.9% | HCC-2998 colon -86% | KM12 colon 4.43%

COCCOc1ccc2ncc(C#Cc3cncc(C(=O)Nc4ccc(CN5CCN(C)CC5)c(C(F)(F)F)c4)c3)n2n1
active: BT-549 breast 0.139% | SW-620 colon -34% | MCF7 breast -59.8% | HCT-116 colon -86.7% | KM12 colon 0.84%
inactive: T-47D breast 59.6% | MDA-MB-435 melanoma 11.5% | HCC-2998 colon 33.6%

CNC(=O)c1cc(N2CCc3cc(NC(=O)Nc4ccc(N5CCOCC5)c(C(F)(F)F)c4)ccc32)ccn1
active: BT-549 breast -12.6% | HCT-116 colon 2.52%
inactive: T-47D breast 28.1% | MDA-MB-435 melanoma 41.5% | SW-620 colon 34.6% | MCF7 breast 12.4% | HCC-2998 colon 22% | KM12 colon 11.1%

C=C(C=O)[C@@H]1CC[C@]2(C(=O)O)CC[C@]3(C)C(CC[C@@H]4[C@@](C)(CCC#N)[C@H](C(=C)C=O)CC[C@]43C)[C@@H]12 (stereo not given in full)
active: MDA-MB-435 melanoma -9.89% | HCT-116 colon -82.8%
inactive: T-47D breast 28.1% | BT-549 breast 28.9% | SW-620 colon 10.9% | MCF7 breast 14.3% | HCC-2998 colon 108% | KM12 colon 92%

CNC(=O)c1cc(-n2ccc3cc(NC(=O)Nc4ccc(N5CCN(C)CC5)c(C(F)(F)F)c4)ccc32)ccn1
inactive: T-47D breast 87.4% | BT-549 breast 95.1% | MDA-MB-435 melanoma 22.5% | SW-620 colon 21.5% | HCC-2998 colon 92.3% | KM12 colon 30.5%
active: MCF7 breast -23.9% | HCT-116 colon -17.4%

Cc1ccc2c(n1)C(=O)C(Cl)=C(Nc1cc(C(F)(F)F)cc(C(F)(F)F)c1)C2=O
active: T-47D breast -9.18% | SW-620 colon 2.41% | MCF7 breast -24.9%
inactive: BT-549 breast 115% | MDA-MB-435 melanoma 93.8% | HCT-116 colon 42% | HCC-2998 colon 96.5% | KM12 colon 97%

O=C(CSc1nnc(-c2ccc(Cl)cc2)n1-c1ccccc1)Nc1ccc(Cl)cc1
active: HCT-116 colon 1.07%
inactive: T-47D breast 30.9% | BT-549 breast 70.2% | MDA-MB-435 melanoma 42.3% | SW-620 colon 58.6% | MCF7 breast 53.3% | HCC-2998 colon 70.1% | KM12 colon 57.6%
